# According to a collection of fitness landscapes (doi:10.1016/j.celrep.2020.107928):
# The full ranking holds about 81,000 sequences; the median of “one-hybrid fitness for binding NBS DNA” is about -0.1, and the highest 2% start at about 0.36. Only a selection was taken, and the highest values are over-represented in it overall.
# B1: Caulobacter ParB omega fusion; a variant is named by its letters at X, in order, B8GW30 (parent)
# chain: MESVVVGEPGMSEGRRGLGRGLSALLGEVDAAPAQAPGEQLGGSREAPIEILQRNPDQPRRTFREEDLEDLSNSIREKGVLQPILVRPSPDTAGEYQIVAGERAWRAAQRAGLKTVPIMVRELDDLAVLEIGIIENVQRADLNVLEEALSYKVLMEKFERTQENIAQTIGKSXSHVANXMRLLXLPDEVQSYLVSGELTAXHARAIAAAADPVALAKQIIEGGLSVRETEALARKAPNLSAGKSKGGRPPRVKDTDTQALESDLSSVLGLDVSIDHRGSTGTLTITYATLEQLDDLCNRLTRGI
# Variants of: B1
# Test: one-hybrid fitness for binding NBS DNA (the Noc-binding site; scaled: cognate 1, non-cognate 0); higher = stronger binding
# Settings: with NBS DNA site
# Method in brief: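 On M9-minus-histidine containing 0.1 mM IPTG and 5 mM 3-AT, E. coli USO cells with a HIS3 reporter, site 19 bp from the promoter, grew 48 hours at 37°C to select Caulobacter ParB libraries randomised at four specificity codons. Plasmids from before and after were Illumina-sequenced, with three replicate libraries pooled and variants under 10 reads left out. Fitness is the log change in variant-to-wild-type read ratio, rescaled against cognate and non-cognate.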
row,Variant,one-hybrid fitness for binding NBS DNA
1,SHHD,≤ 0.2
2,AWRT,≤ 0.2
3,FPKF,≤ 0.2
4,NPPH,≤ 0.2
5,KTTD,≤ 0.2
6,EIVG,≤ 0.2
7,PQLT,≤ 0.2
8,LLMK,≤ 0.2
9,QHCN,≤ 0.2
10,QICR,0.377
11,QSCR,0.493
12,QICS,0.216
13,QSCD,≤ 0.2
14,QHCR,0.473
15,QTCR,0.679
16,QICG,≤ 0.2
17,QTCF,≤ 0.2
18,QTCG,≤ 0.2
19,QSCN,≤ 0.2
20,QHCS,0.279
21,SPDS,≤ 0.2
22,SFYS,≤ 0.2
23,PAKH,≤ 0.2
24,GLKV,≤ 0.2
25,DMTR,≤ 0.2

row,Variant,one-hybrid fitness for binding NBS DNA
1,PHDI,≤ 0.2
2,QDRR,0.275
3,QCYR,0.606
4,QWYR,0.201
5,QSYR,0.458
6,QSRR,1
7,QGRR,0.33
8,QGYR,≤ 0.2
9,QSYD,≤ 0.2
10,HTCT,≤ 0.2
11,HKQR,≤ 0.2
12,IERR,≤ 0.2
13,GCNT,≤ 0.2
14,VMRG,≤ 0.2
15,EMRQ,≤ 0.2
16,IITW,≤ 0.2
17,YLQI,≤ 0.2
18,DRMT,≤ 0.2
19,KRMR,0.51
20,KCMT,≤ 0.2
21,KRMN,≤ 0.2
22,KRMS,0.396
23,KRMT,0.539
24,KRMD,≤ 0.2
25,KSMR,≤ 0.2

row,Variant,one-hybrid fitness for binding NBS DNA
1,KCMR,≤ 0.2
2,TALF,≤ 0.2
3,RSDT,≤ 0.2
4,RINT,0.554
5,RANT,0.496
6,RSNT,0.503
7,RADT,≤ 0.2
8,RTNN,≤ 0.2
9,RTDT,0.284
10,RINP,≤ 0.2
11,RTNT,0.636
12,RIDT,≤ 0.2
13,RSNN,≤ 0.2
14,RANP,≤ 0.2
15,WWTD,≤ 0.2
16,LSRK,≤ 0.2
17,SSTW,≤ 0.2
18,ASEC,≤ 0.2
19,SYLM,≤ 0.2
20,SHDP,≤ 0.2
21,PPLD,≤ 0.2
22,IVCR,≤ 0.2
23,GYLC,≤ 0.2
24,RFNT,0.279
25,RCNT,0.589

row,Variant,one-hybrid fitness for binding NBS DNA
1,RHNT,0.508
2,RPNT,≤ 0.2
3,RMNH,0.26
4,RHND,≤ 0.2
5,RMDT,0.226
6,RHDT,0.258
7,RMNT,0.546
8,ADTR,≤ 0.2
9,WVAC,≤ 0.2
10,TAAM,≤ 0.2
11,SGRG,≤ 0.2
12,CNSI,≤ 0.2
13,HRTD,≤ 0.2
14,KSYC,≤ 0.2
15,QIRR,0.867
16,QCRR,1.13
17,QIPR,0.203
18,QPRR,0.365
19,QIYR,0.348
20,QWRR,0.355
21,QPYR,≤ 0.2
22,QERR,0.245
23,GWMI,≤ 0.2
24,TGPP,≤ 0.2
25,RGHW,≤ 0.2

row,Variant,one-hybrid fitness for binding NBS DNA
1,KLGK,≤ 0.2
2,AATY,≤ 0.2
3,KFTC,≤ 0.2
4,SYMR,≤ 0.2
5,GWRK,≤ 0.2
6,FEGS,≤ 0.2
7,RYSR,0.452
8,RYVR,0.269
9,RYHP,≤ 0.2
10,RYHR,0.471
11,RYKG,≤ 0.2
12,RYKR,0.744
13,RYSD,≤ 0.2
14,RYDR,0.207
15,RYSP,≤ 0.2
16,RYHH,≤ 0.2
17,RYNR,0.519
18,RYNH,0.209
19,THIG,≤ 0.2
20,RYQR,0.44
21,RYYR,0.404
22,RYPR,≤ 0.2
23,RYRR,0.726
24,RYWR,0.269
25,RYQP,≤ 0.2

row,Variant,one-hybrid fitness for binding NBS DNA
1,RYIR,0.203
2,RYGR,0.432
3,RYQN,≤ 0.2
4,RYGH,≤ 0.2
5,RYLR,0.354
6,RYGP,≤ 0.2
7,QYAV,≤ 0.2
8,ENTF,≤ 0.2
9,ECNK,≤ 0.2
10,PSCV,≤ 0.2
11,ALDS,≤ 0.2
12,AKVC,≤ 0.2
13,RYAR,0.43
14,RYCR,0.377
15,RYCD,≤ 0.2
16,RYFR,0.241
17,RYCN,≤ 0.2
18,RYAP,≤ 0.2
19,REYM,≤ 0.2
20,RFAG,≤ 0.2
21,QSRK,0.376
22,QLRK,0.336
23,QAYK,≤ 0.2
24,QCYK,≤ 0.2
25,QPRK,≤ 0.2

row,Variant,one-hybrid fitness for binding NBS DNA
1,QMRK,0.387
2,QCRK,0.478
3,QADK,≤ 0.2
4,QMYK,≤ 0.2
5,QSYK,≤ 0.2
6,QARK,0.37
7,QMDK,≤ 0.2
8,GVLR,≤ 0.2
9,WSLR,≤ 0.2
10,LIRR,≤ 0.2
11,KRDL,≤ 0.2
12,YEVL,≤ 0.2
13,QKDK,≤ 0.2
14,QKNK,≤ 0.2
15,QKRK,0.429
16,QTYK,≤ 0.2
17,QTDK,≤ 0.2
18,QTRK,0.546
19,YNVR,≤ 0.2
20,VWSR,≤ 0.2
21,HGEV,≤ 0.2
22,TVPQ,≤ 0.2
23,CGFR,≤ 0.2
24,CGAE,0.595
25,CGVE,≤ 0.2

row,Variant,one-hybrid fitness for binding NBS DNA
1,CGYR,≤ 0.2
2,FGAR,0.385
3,CGAR,0.441
4,NGAE,≤ 0.2
5,FGFR,≤ 0.2
6,FGYR,≤ 0.2
7,ITGA,≤ 0.2
8,QREE,≤ 0.2
9,CKNS,≤ 0.2
10,ATHI,≤ 0.2
11,YEAF,≤ 0.2
12,WRNM,≤ 0.2
13,TRHT,0.364
14,LQMW,≤ 0.2
15,YQHT,≤ 0.2
16,QTGR,0.813
17,QSGR,0.547
18,QSGH,≤ 0.2
19,QGGR,≤ 0.2
20,QIGR,0.437
21,QCGR,0.764
22,QTGG,0.204
23,QIGS,0.295
24,QSGP,≤ 0.2
25,QPGR,≤ 0.2

row,Variant,one-hybrid fitness for binding NBS DNA
1,QIGD,≤ 0.2
2,QTGM,0.3
3,LCEP,≤ 0.2
4,GKTT,≤ 0.2
5,LKMC,≤ 0.2
6,WIPG,≤ 0.2
7,IPHT,≤ 0.2
8,YLLF,≤ 0.2
9,SHQN,≤ 0.2
10,LRKG,≤ 0.2
11,QQKR,1.1
12,QQVR,0.491
13,QQVH,≤ 0.2
14,QQKE,0.335
15,QQKL,0.327
16,QQVD,≤ 0.2
17,AGDY,≤ 0.2
18,GMLG,≤ 0.2
19,RCVE,≤ 0.2
20,YVKV,≤ 0.2
21,QRWN,≤ 0.2
22,QRRP,0.359
23,QRRS,0.787
24,QRYD,0.222
25,QRWS,0.54

row,Variant,one-hybrid fitness for binding NBS DNA
1,QRRN,0.547
2,QRRD,0.356
3,QRYN,0.319
4,QRYP,≤ 0.2
5,QRWP,≤ 0.2
6,QRYS,0.646
7,NAHV,≤ 0.2
8,FSNM,≤ 0.2
9,SRRP,≤ 0.2
10,THHR,≤ 0.2
11,VCSD,≤ 0.2
12,WQLA,≤ 0.2
13,RTRG,0.215
14,CCQR,≤ 0.2
15,CVKA,≤ 0.2
16,MAIS,≤ 0.2
17,NATF,≤ 0.2
18,MAFC,≤ 0.2
19,ECWS,≤ 0.2
20,QREN,≤ 0.2
21,QCES,0.301
22,QRES,0.469
23,PSVG,≤ 0.2
24,QTCH,0.319
25,QPCT,≤ 0.2

row,Variant,one-hybrid fitness for binding NBS DNA
1,QTCT,0.571
2,QTCD,≤ 0.2
3,QICT,0.266
4,QCCT,0.521
5,QSCT,0.386
6,QHCT,0.294
7,QLCT,0.345
8,SKPI,≤ 0.2
9,DYFM,≤ 0.2
10,LNNN,≤ 0.2
11,EHQL,≤ 0.2
12,GRLL,≤ 0.2
13,SFYC,≤ 0.2
14,IRNN,≤ 0.2
15,MQRC,≤ 0.2
16,NLPG,≤ 0.2
17,QKKR,1
18,QKVR,0.423
19,QKVN,≤ 0.2
20,QKVS,0.32
21,QKKF,0.294
22,DKKR,≤ 0.2
23,NTIC,≤ 0.2
24,EQRE,≤ 0.2
25,TGAR,≤ 0.2

row,Variant,one-hybrid fitness for binding NBS DNA
1,GMCV,≤ 0.2
2,RMHN,≤ 0.2
3,RPHS,≤ 0.2
4,RSHH,≤ 0.2
5,RSHS,0.47
6,RLHP,≤ 0.2
7,RLHS,0.462
8,RCHS,0.577
9,RMHD,≤ 0.2
10,RSHP,≤ 0.2
11,RLHH,≤ 0.2
12,RMHS,0.486
13,RFHS,0.275
14,CMKS,≤ 0.2
15,HSMS,≤ 0.2
16,YEDC,≤ 0.2
17,VNHL,≤ 0.2
18,HDMN,≤ 0.2
19,VQAT,≤ 0.2
20,RKHS,0.624
21,RAHD,≤ 0.2
22,RKHD,≤ 0.2
23,RKHN,≤ 0.2
24,RAHN,≤ 0.2
25,RAHS,0.482

row,Variant,one-hybrid fitness for binding NBS DNA
1,FLVC,≤ 0.2
2,LRGC,≤ 0.2
3,IPDS,≤ 0.2
4,QIHC,≤ 0.2
5,QPHR,≤ 0.2
6,QSHD,≤ 0.2
7,QSHR,0.578
8,QIHR,0.493
9,QSHP,≤ 0.2
10,QCHR,0.742
11,QTHM,0.296
12,QWHR,0.288
13,QIHD,≤ 0.2
14,QTHK,0.293
15,QTHR,0.877
